Most compounds without a hit are left out; they make up all but 1.9% or so of the library.
p47phox inh: p47phox (human) inhibition; 0.53% of 220,000 active; P14598; p47phox/p22phox peptide binding, fluorescence polarization, 2 h; inhibition, % at 24.7 µM;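 active means inhibition above about 30%, limit read from the data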
aDG glyco act: alpha-DG glycosylation activation; Pro5-aDG cells, alpha-DG glycosylation AlphaScreen (IIH6); 0% Pro5, 100% B10-LARGE cell signal; activation, % at 10 µM; 0.22% of 360,000 active;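 active means activation of at least 8% versus controls, or a plate z-score of at least 8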;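 further: Pro5 are CHO cells carrying HIG-tagged alpha-DG that lacks glycosylation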
ZTA counter: counter-screen for EBNA-1 inhibitors: inhibitors of Epstein-Barr virus ZTA; ZTA-DNA binding, fluorescence polarization; AID 2234; 0.15% of 320,000 active; inhibition, % at 11 µM; in the data active means inhibition above about 33%
Target sequence (P03206 whole entry, looked up): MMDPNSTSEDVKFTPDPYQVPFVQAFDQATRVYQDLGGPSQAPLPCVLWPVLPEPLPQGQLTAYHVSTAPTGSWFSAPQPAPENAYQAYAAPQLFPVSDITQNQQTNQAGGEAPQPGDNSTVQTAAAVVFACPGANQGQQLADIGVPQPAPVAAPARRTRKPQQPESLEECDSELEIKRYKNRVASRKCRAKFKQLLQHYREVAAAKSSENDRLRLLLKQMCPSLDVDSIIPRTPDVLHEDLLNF
PG9 Ab binder: small molecules binding HIV-1 gp120 antibody PG9; AID 624416; TR-FRET gp120-PG9 antibody binding; 0.43% of 360,000 active; inhibition, % at 6.7 µM; in the data active means inhibition above about 8.5%
EBNA-1 inhibitor: blocks EBNA-1 binding to DNA; EBNA-1 DNA binding, fluorescence polarization; inhibition, % at 14.8 µM; 0.34% of 300,000 active; in the data active means inhibition above about 28%
Rev-erbA mod: Rev-erb alpha (human) modulation. Rev-erbα–FITC-DNA binding, fluorescence polarization, 90 min. P20393. activity, % at 10 µM. AID 1259318. 0.79% of 370,000 active;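 active means activity above about 14%, limit read from the data; passing the limit was not always enough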
Of the large screens only hits and unclear results are named; the others gave an inactive call.

CCCCNC(=O)C1(C(=O)c2ccc(OC)cc2)CC(c2ccccc2C(F)(F)F)=NO1 (stereo not given)	none (no result: p47phox inh, aDG glyco act, ZTA counter, PG9 Ab binder, EBNA-1 inhibitor)
Cc1cc2nnc(SCC(=O)N3C(C)CCCC3C)n2c(N)n1 (stereo not given)	p47phox inh 53.6
Cc1cc(N)ccc1-n1c(C)ccc1C	ZTA counter 55.4, EBNA-1 inhibitor 28.6
COc1ccc(NC(=O)CCS(=O)(=O)c2cccc3nonc23)c(OC)c1	p47phox inh 79.6
COc1cc(NC(=O)COC(=O)c2ccc(S(=O)(=O)N3CC(C)CC(C)C3)cc2)c(C)cc1[N+](=O)[O-] (stereo not given)	p47phox inh 39.5 (no result: PG9 Ab binder, Rev-erbA mod)
CSc1nc(C)c2c(n1)N(c1ccc(F)cc1)CC2	PG9 Ab binder 10.3
COc1ccc(C2C(C(=O)Nc3ccc(F)cc3)CCC(=O)N2c2ccc(OC)cc2)cc1 (stereo not given)	none (no result: p47phox inh, aDG glyco act, ZTA counter, PG9 Ab binder, EBNA-1 inhibitor)
O=C(Nc1ccc(-c2nc3ncccc3o2)cc1)c1ccc(Br)o1	PG9 Ab binder 41.2
Clc1ccc([C@H]2OC[C@@]3(CNC4CCCCC4)CS[C@H](c4ccc(Cl)cc4)N23)cc1	none (no result: p47phox inh, aDG glyco act, ZTA counter, PG9 Ab binder, EBNA-1 inhibitor)
CN1C(=CC=C2C=C(I)C(=O)C(I)=C2)C(C)(C)c2ccccc21	none (no result: ZTA counter, EBNA-1 inhibitor)
C=CCN(CC#CCN(C)C(=O)c1cccn1C(=O)OC(C)(C)C)Cc1ccc(OC)cc1OC	none (no result: p47phox inh, aDG glyco act, ZTA counter, PG9 Ab binder, EBNA-1 inhibitor)
Cn1c(=N)n(CC(=O)c2ccc(Br)s2)c2ccccc21	aDG glyco act 13.4
Cc1cc(N)ccc1N1CCCC1	p47phox inh 97.0 (no result: PG9 Ab binder, Rev-erbA mod)
Cc1ccc(-n2c(COc3ccccc3)nnc2SCC(=O)Nc2ccccc2-c2ccccc2)cc1	none (no result: p47phox inh, aDG glyco act, ZTA counter, PG9 Ab binder, EBNA-1 inhibitor)
O=C(Nc1ccc(Br)cc1)O[C@@H]1CC[C@@]23CCCN2C(=O)CCC[C@H]3C1	none (no result: p47phox inh, aDG glyco act, ZTA counter, PG9 Ab binder, EBNA-1 inhibitor)
CSc1ccccc1NC(=O)c1cc(-c2cccnc2)nc2ccc(Br)cc12	p47phox inh 30.8
O=C(CSc1nnc2ccccn12)Nc1ccc2c(c1)OCO2	none
CCCN(C(=O)COC(=O)c1cc(CC)c(C)s1)c1c(N)n(Cc2ccccc2)c(=O)[nH]c1=O	none (no result: p47phox inh)
CCCCNCCOCCOc1ccccc1-c1ccccc1	EBNA-1 inhibitor 33.6
COc1ccc(C(C)(C)C)cc1NC(=O)COC(=O)c1cc(SC)ccc1Cl	none
CC(NC(=O)c1cc(-c2cccnc2)nc2ccc(Br)cc12)C1CCCO1 (stereo not given)	ZTA counter 150.8, EBNA-1 inhibitor 160.0 (no result: p47phox inh)
CCC(NC(=O)c1ccc2c(ccn2Cc2cccc(-c3ccc(C(=O)O)cc3)c2)c1)c1ccccc1 (stereo not given)	none (no result: p47phox inh, aDG glyco act, ZTA counter, PG9 Ab binder, EBNA-1 inhibitor)
O=C(Nc1ccc(F)cc1)OCCN1C(=O)CCC12CCC(c1ccccc1)CC2 (stereo not given)	none (no result: p47phox inh, aDG glyco act, ZTA counter, PG9 Ab binder, EBNA-1 inhibitor)
CCOCCOC(=O)c1[nH]c2c(c1C)C(=O)CC(c1ccccc1)C2 (stereo not given)	aDG glyco act 2.2 (no result: p47phox inh)
O=C(Nc1ccc(N2CCOCC2)cc1)c1ccc(S(=O)(=O)N2CCCCC2)cc1	p47phox inh 36.9
CC1CCCC(NC(=O)COC(=O)c2ccccc2[N+](=O)[O-])C1C (stereo not given)	p47phox inh 42.7
COCCOC(=O)N(C)C[C@@H]1OCCCC[C@H](C)Oc2ccc(NC(=O)Nc3ccccc3)cc2C(=O)N([C@@H](C)CO)C[C@H]1C	none (no result: p47phox inh, aDG glyco act, ZTA counter, PG9 Ab binder, EBNA-1 inhibitor)
O=C(CSc1nnc(SCc2ccc(Cl)cc2)s1)N/N=C/c1c[nH]c2ccccc12	p47phox inh 42.9
C=CCn1c(SCc2c(Cl)cccc2Cl)nnc1-c1cccc(C)c1	none (no result: p47phox inh, aDG glyco act, ZTA counter, PG9 Ab binder, EBNA-1 inhibitor)
O=C(Nc1cccc(-c2nc3ncccc3o2)c1)c1sc2ccccc2c1Cl	p47phox inh 66.7
Cc1ccc(OCc2ccc(C(=O)Nc3nc4ccccc4n3Cc3ccccc3)o2)c([N+](=O)[O-])c1	p47phox inh 32.0
Cc1nc2ccc(S(=O)(=O)NCC(=O)NCc3ccc(F)cc3)cc2s1	none (no result: p47phox inh, aDG glyco act, ZTA counter, PG9 Ab binder, EBNA-1 inhibitor)
COc1ccccc1-c1nc(-c2ccncc2)no1	none
O=C1c2ccc3c4c(ccc(c24)C(=O)N1CCCCO)C(=O)N(CCCCO)C3=O	p47phox inh 61.8 (no result: ZTA counter, EBNA-1 inhibitor)
COC(=O)[C@H]1C[C@@]2(c3ccccc3)c3ccccc3N(S(=O)(=O)c3ccccc3)[C@H]2N1	none (no result: p47phox inh, aDG glyco act, ZTA counter, PG9 Ab binder, EBNA-1 inhibitor)
COc1ccc2c(-c3cc4ccc(OCc5ccc(F)cc5)cc4oc3=O)cc(=O)oc2c1	p47phox inh 37.2
COc1ccc(NC(=O)N2CCC(c3nc4ccc(Cl)cc4[nH]3)CC2)cc1OC	none (no result: p47phox inh, aDG glyco act, ZTA counter, PG9 Ab binder, EBNA-1 inhibitor)
CC(C)OCCCNc1ncnc2c1[nH]c1ccccc12	aDG glyco act 5.4
